Source: PubChem BioAssay (Tox21)
Inconclusive results are not listed. The source made the active and inactive calls. Calls come from the whole dose curve; as a rule, active = well fitted curve in the direction sought with a large enough effect in the repeat runs; inconclusive = weak or mixed curves; inactive = no such curve, though single readings can be large; an effect the other way counts as inactive or inconclusive.

Assays:
[1] = A CellTox Green Cytotoxicity Assay to monitor cytotoxicity in HepG2 cells - 16 hour (AID 1224876); note: nearly all actives have a fitted effect of over 45% in size
Summary of the method: (§1)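 HepG2 cells were seeded together with the CellTox Green dye at 600 cells/well, left 5 h at 37 C/5% CO2, then given compounds in DMSO. Fluorescence from dye bound to dead-cell DNA was read repeatedly over 40 h of treatment at 37 C.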

[2] = qHTS RealTime-Glo MT Cell Viability Assay in HepG2 cells - 32 hour (AID 1224877); note: nearly all actives have a fitted effect of over 55% in size
Summary of the method: (§2)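 HepG2 suspension premixed with RealTime-Glo reagents is plated at 600 cells per well and left 5 h at 37 C/5% CO2. Compounds in DMSO then go in, and bioluminescence reflecting viable cell number is recorded over 40 h.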

[3] = A CellTox Green Cytotoxicity Assay to monitor cytotoxicity in HepG2 cells - 24 hour (AID 1224878); note: nearly all actives have a fitted effect of over 45% in size
Summary of the method: as §1

[4] = A CellTox Green Cytotoxicity Assay to monitor cytotoxicity in HepG2 cells - 40 hour (AID 1224879); note: nearly all actives have a fitted effect of over 40% in size
Summary of the method: as §1

[5] = qHTS RealTime-Glo MT Cell Viability Assay in HEK293 cells - 0 hour (AID 1224880); note: top concentration of the series differs between compounds; nearly all actives have a fitted effect of over 45% in size
Summary of the method: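 HEK293 cells mixed with RealTime-Glo reagents (NanoLuc plus cell-permeant prosubstrate) at 600 cells/well, preincubated 5 h at 37 C/5% CO2, then given 23 nL compound in DMSO. Nonlytic luminescence from viable cells was read at 0, 8, 16, 24, 32 and 40 h.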

[6] = A CellTox Green Cytotoxicity Assay to monitor cytotoxicity in HEK293 cells - 32 hour (AID 1224881); note: nearly all actives have a fitted effect of over 40% in size
Summary of the method: (§3)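 HEK293 cells premixed with CellTox Green dye were seeded at 600 cells/well and left 5 h at 37 C/5% CO2 before pin transfer of 23 nL compound in DMSO. Fluorescence from dye bound to dead-cell DNA was read during 40 h treatment.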

[7] = A CellTox Green Cytotoxicity Assay to monitor cytotoxicity in HepG2 cells - 0 hour (AID 1224882); note: nearly all actives have a fitted effect of over 35% in size
Summary of the method: as §1

[8] = A CellTox Green Cytotoxicity Assay to monitor cytotoxicity in HepG2 cells - 32 hour (AID 1224883); note: nearly all actives have a fitted effect of over 50% in size
Summary of the method: as §1

[9] = A CellTox Green Cytotoxicity Assay to monitor cytotoxicity in HEK293 cells - 8 hour (AID 1224884); note: nearly all actives have a fitted effect of over 35% in size
Summary of the method: as §3

[10] = qHTS RealTime-Glo MT Cell Viability Assay in HepG2 cells - 16 hour (AID 1224885); note: nearly all actives have a fitted effect of over 50% in size
Summary of the method: as §2
% is set by controls: 0 for no effect and ±100 for the full control effect.

CC(CC(=O)O)CC(C)(C)C (stereo not given)
inactive: Potency [1] | outcome [2] | Potency [3] | Potency [4] | outcome [5] | Potency [6] | Potency [7] | Potency [8] | Potency [9]

C=COCCOCCOC=C
inactive: Potency [1] | outcome [2] | Potency [3] | Potency [4] | outcome [5] | Potency [6] | Potency [7] | Potency [8] | Potency [9] | outcome [10]

Cc1ccc(S(=O)(=O)NC(=O)NC2CCCCCCC2)cc1
inactive: Potency [1] | outcome [2] | Potency [3] | Potency [4] | outcome [5] | Potency [6] | Potency [7] | Potency [8] | Potency [9] | outcome [10]

CCCCCCCCCCCCCCCCI
inactive: cytotoxicity increase [1] -9.76% [at 15.8 µM] | activity change, negative = cytotoxic [2] 7.46% [at 15.8 µM] | cytotoxicity [3] -11% [at 15.8 µM] | cytotoxicity increase [4] -12.9% [at 15.8 µM] | activity change, negative = cytotoxicity [5] -2.88% [at 15.8 µM] | cytotoxicity increase [6] -8.24% [at 15.8 µM] | cytotoxicity [7] -4.1% [at 15.8 µM] | cytotoxicity increase [8] -12.6% [at 15.8 µM] | cytotoxicity increase [9] -6.52% [at 15.8 µM] | activity change, negative = cytotoxic [10] -8.4% [at 15.8 µM]

O=C(O)C(=O)Nc1cccc(-c2nn[nH]n2)c1
inactive: Potency [1] | outcome [2] | Potency [3] | Potency [4] | outcome [5] | Potency [6] | Potency [7] | Potency [8] | Potency [9] | outcome [10]

NC(Cc1c[nH]c2ccccc12)C(=O)O (stereo not given)
inactive: Potency [1] | outcome [2] | Potency [3] | Potency [4] | outcome [5] | Potency [6] | Potency [7] | Potency [8] | Potency [9] | outcome [10]

CCCC(C)CC (stereo not given)
inactive: Potency [1] | outcome [2] | Potency [3] | Potency [4] | outcome [5] | Potency [6] | Potency [7] | Potency [8] | Potency [9] | outcome [10]

FC(F)(F)/C(=N\OCC1OCCO1)c1ccc(Cl)cc1
inactive: Potency [1] | outcome [2] | Potency [3] | Potency [4] | outcome [5] | Potency [6] | Potency [7] | Potency [8] | Potency [9] | outcome [10]

COC(=O)CCC(=O)O
inactive: Potency [1] | outcome [2] | Potency [3] | Potency [4] | outcome [5] | Potency [6] | Potency [7] | Potency [8] | Potency [9]

CCOc1ccc(NC(=O)OC(C)C)cc1OCC
inactive: Potency [1] | outcome [2] | Potency [3] | Potency [4] | outcome [5] | Potency [6] | Potency [7]

CCCCCCCCCCCCOC(C)=O
inactive: Potency [1] | outcome [2] | Potency [3] | Potency [4] | outcome [5] | Potency [6] | Potency [7] | Potency [8] | Potency [9] | outcome [10]

O=S1(=O)CCCC1
inactive: Potency [1] | outcome [2] | Potency [3] | Potency [4] | outcome [5] | Potency [6] | Potency [7] | Potency [8] | Potency [9] | outcome [10]

Cn1c(=O)c2c(ncn2CC2OCCO2)n(C)c1=O
inactive: Potency [1] | outcome [2] | Potency [3] | Potency [4] | outcome [5] | Potency [6] | Potency [7] | Potency [8] | Potency [9] | outcome [10]

Cc1ccccc1N1CCN(CCc2nnc3n2CCCC3)CC1
inactive: Potency [1] | outcome [2] | Potency [3] | Potency [4] | outcome [5] | Potency [6] | Potency [7] | Potency [8] | Potency [9] | outcome [10]

CC1=CC[C@H](CC=O)C1(C)C
inactive: Potency [1] | outcome [2] | Potency [3] | Potency [4] | outcome [5] | Potency [6] | Potency [7] | Potency [8] | Potency [9] | outcome [10]

CCCCOC(=O)C(C)OC(=O)CCC (stereo not given)
inactive: Potency [1] | outcome [2] | Potency [3] | Potency [4] | outcome [5] | Potency [6] | Potency [7] | Potency [8] | Potency [9] | outcome [10]

Cc1ccccc1C
inactive: Potency [1] | outcome [2] | Potency [3] | Potency [4] | outcome [5] | Potency [6] | Potency [7] | Potency [8] | Potency [9] | outcome [10]

CC(=O)OC(C)c1ccccc1 (stereo not given)
inactive: Potency [1] | outcome [2] | Potency [3] | Potency [4] | outcome [5] | Potency [6] | Potency [7] | Potency [8] | Potency [9] | outcome [10]

CN=C(NC#N)NCCSCc1csc(N=C(N)N)n1
inactive: Potency [1] | outcome [2] | Potency [3] | Potency [4] | outcome [5] | Potency [6] | Potency [7] | Potency [8] | Potency [9] | outcome [10]

CCCCCC1CCCC(=O)O1 (stereo not given)
inactive: Potency [1] | outcome [2] | Potency [3] | Potency [4] | outcome [5] | Potency [6] | Potency [7] | Potency [8] | Potency [9] | outcome [10]

Cc1cc(O)c2c(c1)C(=O)c1cccc(O)c1C2=O
inactive: Potency [1] | outcome [2] | Potency [3] | Potency [4] | outcome [5] | Potency [6] | Potency [7] | Potency [8] | Potency [9] | outcome [10]

COC(OC)C(C)c1ccccc1 (stereo not given)
inactive: Potency [1] | outcome [2] | Potency [3] | Potency [4] | outcome [5] | Potency [6] | Potency [7] | Potency [8] | Potency [9] | outcome [10]

OC[C@@H](O)[C@H](O)[C@@H](O)[C@@H](O)CO
inactive: Potency [1] | outcome [2] | Potency [3] | Potency [4] | outcome [5] | Potency [6] | Potency [7] | Potency [8] | Potency [9] | outcome [10]

CC(=O)c1ccc(OCC(=O)N2CCCCC2)cc1
inactive: Potency [1] | outcome [2] | Potency [3] | Potency [4] | outcome [5] | Potency [6] | Potency [7] | Potency [8] | Potency [9] | outcome [10]

C=CCOc1c(Br)cc(Br)cc1Br
inactive: Potency [1] | outcome [2] | Potency [3] | Potency [4] | outcome [5] | Potency [6] | Potency [7] | Potency [8] | Potency [9] | outcome [10]
